Drawing on PubChem BioAssay (EPA / NIEHS), this text covers outcome and AC50 for three molecules.

Active and inactive are the calls of the source. How the source made its calls: active means hit-call score of the fitted dose curve at least 0.9, where 1 is the maximum; inactive means score below 0.9.

The nature of experiment [1]: ATG_CRE_CIS: Attagene CIS-FACTORIAL HepG2 Assay for human cAMP Responsive Element (CRE) binding protein 3 (AID 2282926). The conditions noted are these: HepG2 CRE cis-reporter, Attagene multiplexed mRNA; actives raise or lower the signal. Summed up: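 HepG2 cells transiently transfected with cis-element-driven multiple reporter transcription units; CRE reporter mRNA measured 24 h after dosing by RT-PCR, 6-FAM labelling, HpaI digestion and capillary electrophoresis. Bidirectional fit versus DMSO baseline.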

In experiment [2] the target is CCAAT/enhancer-binding protein beta (Homo sapiens) (UniProt P17676). In words: ATG_C_EBP_CIS: Attagene CIS-FACTORIAL HepG2 Assay for human CCAAT/Enhancer Binding Protein (C/EBP) beta (AID 2282927). The conditions noted are these: HepG2 Attagene cis-factorial transcription factor reporter; actives raise or lower the signal. Summed up: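 RT-PCR/capillary electrophoresis fluorescence of reporter mRNA, 24 h post-dose, in HepG2 cells carrying transfected cis-promoter reporter units. Bidirectional curve fitting against DMSO baseline captures gain or loss of signal.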

Experiment [3] in a line: ATG_CMV_CIS: Attagene CIS-FACTORIAL HepG2 Assay for human CMV (Internal Marker) (AID 2282928).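 Further: endpoint acts as a background internal control marker rather than a target.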 The conditions noted are these: HepG2 CMV promoter reporter, transcription factor profiling; actives raise or lower the signal. Summed up:
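Endogenous transcription factor activity read in HepG2 via transfected cis-promoter reporter units. After 24 h dosing, reporter mRNA measured by RT-PCR/capillary electrophoresis; gain or loss of signal fit relative to DMSO.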

Experiment [4] in a line: ATG_DR4_LXR_CIS: Attagene CIS-FACTORIAL HepG2 Assay for human Liver X Receptor (LXR), DR4 submotif (AID 2282929). The conditions noted are these: HepG2 Attagene DR4 cis-reporter, mRNA transcription; actives raise or lower the signal. Summed up:
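After transient transfection with multiplexed cis-promoter reporter units, HepG2 cells received test chemicals for 24 h. Reporter mRNA induction, detected by fluorescence after RT-PCR and capillary electrophoresis, was scored relative to DMSO.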

The nature of experiment [5]: ATG_AP_1_CIS: Attagene CIS-FACTORIAL HepG2 Assay for human Activator Protein 1 (AP-1) (AID 2282931). The conditions noted are these: HepG2 Attagene cis-factorial AP-1 reporter mRNA; actives raise or lower the signal. In short, it runs like this:
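After 24 h incubation with test chemical, RNA from transfected HepG2 cells was reverse-transcribed, amplified, fluorescently labelled and digested before capillary electrophoresis. Reporters were driven by cis-regulatory promoters; activity fitted bidirectionally versus DMSO.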

The nature of experiment [6]: ATG_BRE_CIS: Attagene CIS-FACTORIAL HepG2 Assay for human Bone Morphogenetic Protein (BMP) Response Element (BRE) (AID 2282933). The conditions noted are these: HepG2 BMP response element reporter, Attagene transcription factor profiling; actives raise or lower the signal. Summed up: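 Gain- or loss-of-signal was derived by bidirectional fitting against DMSO controls. The signal came from reporter mRNA, measured by RT-PCR and capillary electrophoresis, in HepG2 cells transiently carrying multiple reporter units and dosed for 24 h.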

Experiment [7] is described as follows: ATG_E_Box_CIS: Attagene CIS-FACTORIAL HepG2 Assay for human Enhancer Box (E-box) (AID 2282936). The conditions noted are these: HepG2 E-box cis-reporter transcription, actives raise or lower the signal. Summed up: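 HepG2 cells transiently transfected with multiplexed cis-element reporter units sensing endogenous transcription factor activity; 24 h compound exposure. Reporter mRNA measured by RT-PCR, 6-FAM primer extension, HpaI digestion and capillary electrophoresis; bidirectional fit versus DMSO.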

Experiment [8] can be described thus: ATG_M_19_CIS: Attagene CIS-FACTORIAL HepG2 Assay for M19 Transcription Factor (Internal Marker) (AID 2282939). The conditions noted are these: HepG2 Attagene CIS-FACTORIAL M19 internal marker reporter; actives raise or lower the signal. In short, it runs like this: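 Following a 24 h exposure, RNA from transfected HepG2 cells was reverse-transcribed, PCR-amplified with reporter-specific primers, end-labelled with 6-FAM and HpaI-digested before capillary separation. Values represent gain or loss versus DMSO.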

Experiment [9] can be described thus: ATG_GATA_CIS: Attagene CIS-FACTORIAL HepG2 Assay for human GATA Binding Protein (AID 2282944). The conditions noted are these: HepG2 GATA cis-element reporter, Attagene multiplex mRNA; actives raise or lower the signal. In short, it runs like this:
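DMSO serves as negative control and baseline for bidirectional fitting of reporter mRNA changes. HepG2 cells bearing transiently transfected cis-promoter reporters were exposed 24 h; transcripts detected via RT-PCR and capillary electrophoresis.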

The nature of experiment [10]: ATG_ISRE_CIS: Attagene CIS-FACTORIAL HepG2 Assay for human Interferon Regulatory Factor 1 (IRF1) binding to an Interferon-Stimulated Response Element (ISRE) (AID 2282948). The conditions noted are these: HepG2 ISRE cis-reporter (Attagene), mRNA transcription readout; actives raise or lower the signal. Summed up: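 Transfected HepG2 (multiple reporter transcription units, cis elements) dosed 24 h. RNA → oligo(dT) RT → PCR → 6-FAM primer extension → HpaI → CE. DMSO = negative control/baseline.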

Experiment [11] can be described thus: ATG_M_32_CIS: Attagene CIS-FACTORIAL HepG2 Assay for M32 Transcription Factor (Internal Marker) (AID 2282949).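 Further: background control marker of the multiplexed CIS panel rather than a real target.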 The conditions noted are these: HepG2 Attagene cis-factorial M32 reporter, mRNA; actives raise or lower the signal. In short, it runs like this: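 Internal background marker read-out: RT-PCR/capillary electrophoresis fluorescence of reporter transcripts from transiently transfected HepG2 cells after 24 h chemical exposure. Activity fitted bidirectionally relative to DMSO negative control.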

Experiment [12] can be described thus: ATG_M_06_CIS: Attagene CIS-FACTORIAL HepG2 Assay for M06 Transcription Factor (Internal Marker) (AID 2282950). The conditions noted are these: HepG2 Attagene CIS-FACTORIAL M06 internal marker reporter; actives raise or lower the signal. Summed up: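 Fluorescence-labelled RT-PCR products from cis-promoter reporter units, cut with HpaI and resolved by capillary electrophoresis, give the signal. Cells are human HepG2, dosed for 24 h. Serves as background control, fitted relative to DMSO.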

A short description of experiment [13]: ATG_MRE_CIS: Attagene CIS-FACTORIAL HepG2 Assay for human Metal Responsive Element (MRE) (AID 2282954). The conditions noted are these: HepG2 MRE cis-reporter transcription, Attagene multiplex; actives raise or lower the signal. Summed up: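 HepG2 cells transiently transfected with multiple cis-element reporter units measure endogenous MTF1-driven transcription. After 24 h compound exposure, reporter mRNA is quantified by RT-PCR with 6-FAM labelling, HpaI digestion and capillary electrophoresis; bidirectional fits versus DMSO.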

Experiment [14] has as its target Paired box protein Pax-6 (Homo sapiens) (UniProt P26367). In words: ATG_Pax6_CIS: Attagene CIS-FACTORIAL HepG2 Assay for human Paired Box 6 (PAX6) (AID 2282956). The conditions noted are these: HepG2 CIS-FACTORIAL PAX6 reporter transcription, RNA readout; actives raise or lower the signal. Summed up:
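Transient MRTU transfection of HepG2 → compound exposure 24 h → TriZol RNA, oligo(dT) RT → PCR, 6-FAM primer extension, HpaI cut → capillary electrophoresis; activity fitted both directions against DMSO.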

Experiment [15] can be described thus: ATG_PXRE_CIS: Attagene CIS-FACTORIAL HepG2 Assay for human Pregnane X Receptor Element (PXRE) (AID 2282957). The conditions noted are these: HepG2 Attagene CIS-FACTORIAL PXRE reporter, mRNA; actives raise or lower the signal. Summed up:
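HepG2 cells transiently transfected with cis-element-driven multiplexed reporter units; after 24 h chemical exposure, reporter mRNA measured by RT-PCR, 6-FAM labelling, HpaI digestion and capillary electrophoresis. Bidirectional fitting relative to DMSO.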

Experiment [16] is described as follows: ATG_Sox_CIS: Attagene CIS-FACTORIAL HepG2 Assay for human SRY-box transcription factor (SOX) (AID 2282960). The conditions noted are these: HepG2 Attagene cis-factorial SOX reporter, mRNA; actives raise or lower the signal. Summed up:
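Using transiently transfected HepG2 cells, reporter transcription driven by cis elements was assessed 24 h after dosing. Signal was fluorescence of capillary-separated RT-PCR products, with DMSO defining baseline activity.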

Experiment [17] deals with Transcription factor Sp1 (Homo sapiens) (UniProt P08047). Put plainly: ATG_Sp1_CIS: Attagene CIS-FACTORIAL HepG2 Assay for human Specificity Protein 1 (Sp1) (AID 2282961). The conditions noted are these: HepG2 Sp1 cis-reporter transcription, actives raise or lower the signal. Summed up:
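After transient transfection of HepG2 cells with cis-promoter reporter units and 24 h chemical treatment, reporter transcripts were quantified by RT-PCR and capillary electrophoresis fluorescence. Gain- and loss-of-signal fitted against DMSO.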

A short description of experiment [18]: ATG_TA_CIS: Attagene CIS-FACTORIAL HepG2 Assay for human TA Basal Promoter (AID 2282964). The conditions noted are these: HepG2 Attagene CIS-factorial TA basal promoter reporter; actives raise or lower the signal. In short, it runs like this:
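Multiplexed mRNA reporter assay, HepG2, 24 h. Reporter cDNA amplified, 6-FAM primer-extended, HpaI-cut, CE-sized; DMSO = negative control and baseline.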

Experiment [19] in a line: ATG_TCF_b_cat_CIS: Attagene CIS-FACTORIAL HepG2 Assay for human T-Cell-Factor with beta-catenin (TCF/b-cat) (AID 2282965). The conditions noted are these: HepG2 TCF/beta-catenin cis-reporter transcription, actives raise or lower the signal. Summed up: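 HepG2 cells transiently transfected with multiple cis-promoter-regulated reporter transcription units, so endogenous transcription factor activity is measured. Reporter mRNA read 24 hours after dosing by RT-PCR, fluorescent labelling and capillary electrophoresis; bidirectional fitting against DMSO.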

A short description of experiment [20]: ATG_TAL_CIS: Attagene CIS-FACTORIAL HepG2 Assay for human TAL Basal Promoter (AID 2282966).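 Further: background control endpoint measuring basal TAL promoter reporter mRNA not a specific factor.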 The conditions noted are these: HepG2 Attagene cis-factorial TAL promoter reporter; actives raise or lower the signal. Summed up:
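HepG2 cells transiently transfected with multiplexed cis-promoter reporter units, dosed 24 h. Reporter mRNA quantified by RT-PCR, 6-FAM labelling, HpaI digestion and capillary electrophoresis; TAL basal promoter serves as background control, fitted bidirectionally versus DMSO.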

Chain of Transcription factor Sp1 (Homo sapiens) (P08047 whole entry, looked up): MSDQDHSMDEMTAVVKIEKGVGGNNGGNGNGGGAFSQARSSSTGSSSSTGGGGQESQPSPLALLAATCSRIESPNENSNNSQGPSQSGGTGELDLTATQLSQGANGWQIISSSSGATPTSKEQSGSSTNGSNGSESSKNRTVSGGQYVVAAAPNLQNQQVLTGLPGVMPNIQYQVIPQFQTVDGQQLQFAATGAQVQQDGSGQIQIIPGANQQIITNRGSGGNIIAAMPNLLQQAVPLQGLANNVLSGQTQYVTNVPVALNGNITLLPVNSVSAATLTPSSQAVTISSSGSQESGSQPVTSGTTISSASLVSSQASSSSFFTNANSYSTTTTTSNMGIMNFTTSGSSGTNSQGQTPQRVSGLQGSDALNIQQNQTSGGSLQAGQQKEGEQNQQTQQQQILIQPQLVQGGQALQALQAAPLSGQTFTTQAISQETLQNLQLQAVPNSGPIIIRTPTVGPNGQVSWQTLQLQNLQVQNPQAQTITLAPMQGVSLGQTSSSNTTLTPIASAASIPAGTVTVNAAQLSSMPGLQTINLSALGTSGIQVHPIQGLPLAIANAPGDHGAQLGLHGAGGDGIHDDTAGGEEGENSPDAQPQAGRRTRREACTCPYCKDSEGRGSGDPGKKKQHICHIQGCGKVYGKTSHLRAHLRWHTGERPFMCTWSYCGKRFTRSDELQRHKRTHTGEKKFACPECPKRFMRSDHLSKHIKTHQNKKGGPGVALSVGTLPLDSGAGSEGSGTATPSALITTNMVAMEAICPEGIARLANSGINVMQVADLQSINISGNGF
Chain of Paired box protein Pax-6 (Homo sapiens) (P26367 whole entry, looked up): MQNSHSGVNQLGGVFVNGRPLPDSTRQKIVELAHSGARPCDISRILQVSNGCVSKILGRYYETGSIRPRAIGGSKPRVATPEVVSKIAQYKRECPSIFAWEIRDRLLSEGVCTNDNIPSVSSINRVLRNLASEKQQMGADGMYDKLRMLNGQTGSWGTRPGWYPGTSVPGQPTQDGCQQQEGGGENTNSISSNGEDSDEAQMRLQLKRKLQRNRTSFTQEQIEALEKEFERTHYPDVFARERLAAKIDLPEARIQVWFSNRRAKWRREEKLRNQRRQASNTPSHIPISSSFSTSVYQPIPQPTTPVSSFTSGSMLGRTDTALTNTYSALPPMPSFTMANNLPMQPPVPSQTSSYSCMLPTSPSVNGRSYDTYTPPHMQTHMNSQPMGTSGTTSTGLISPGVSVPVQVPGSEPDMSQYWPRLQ
Chain of CCAAT/enhancer-binding protein beta (Homo sapiens) (P17676 whole entry, looked up): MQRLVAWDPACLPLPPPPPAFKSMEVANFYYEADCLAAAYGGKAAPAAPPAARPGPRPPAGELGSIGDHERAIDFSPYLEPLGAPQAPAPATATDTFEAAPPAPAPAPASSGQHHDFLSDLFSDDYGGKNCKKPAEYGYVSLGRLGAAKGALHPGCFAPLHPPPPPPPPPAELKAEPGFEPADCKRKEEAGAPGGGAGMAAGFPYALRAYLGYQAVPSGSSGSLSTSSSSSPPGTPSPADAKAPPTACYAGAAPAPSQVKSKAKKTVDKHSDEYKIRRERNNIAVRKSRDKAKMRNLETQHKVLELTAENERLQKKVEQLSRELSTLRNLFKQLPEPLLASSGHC

`O=C1NC(=O)C2CC=CCC12` (stereo not given): the result in experiment [1], in [2], in experiment [3], in [4], in experiment [5] and in experiment [6] was inactive. In addition, the outcome in experiment [7], in experiment [8], in experiment [9], in [10], in experiment [11] and in [12] was inactive. The call in experiment [13], in [14], in [15], in experiment [16], in [17] and in experiment [18] was inactive. Also, the molecule was called inactive in [19] and in experiment [20].
`c1ccc(CNc2ncnc3nc[nH]c23)cc1`: the molecule was called inactive in experiment [1], in experiment [2], in [3], in [4], in experiment [5] and in experiment [6]. Besides, the outcome in [7], in experiment [8], in experiment [9], in experiment [10], in experiment [11] and in [12] was inactive. Further, the call in [13], in experiment [14], in experiment [15], in experiment [16], in [17] and in [18] was inactive. For the same molecule, the molecule was classed as inactive in experiment [19] and in [20].
For `O=C(O)c1nc(Cl)c(Cl)c(Cl)c1Cl`, the molecule was called inactive in experiment [1], in experiment [2], in experiment [3], in experiment [4], in experiment [5] and in [6]. The outcome in experiment [7], in experiment [8], in [9], in experiment [10], in [11] and in experiment [12] was inactive. Further, the call in [13], in [14], in [16], in experiment [17], in experiment [18] and in experiment [19] was inactive. Also, the molecule was classed as inactive in experiment [20]. Further, in experiment [15], the AC50 is 73 µM (active).
